NS1 inh: blocks influenza NS1 protein function; Potency, µM (highest dose often 46.1 µM), for the others: top-dose activity, positive = more growth; 0.4% of 270,000 active; AID 2326; calls by dose curve; note: potency is the fitted concentration of half-maximal effect; actives are rising curves; nearly all actives have a fitted effect of over 50% in size
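In this qHTS, NS1 from influenza A is expressed in budding yeast, where it slows growth. Cells are switched from glucose to 2% galactose medium (pH 6.0, -URA), treated with compound, and growth recovery is read at OD600.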
HCV inh: blocks hepatitis C virus. 3.4% of 340,000 active. Potency, µM (titrated, usually from 41.8 µM), for inactives: at the top dose activity change, negative = inhibition, usual class: inhibitors. AID 651820. Huh7.5.1 HCVcc-Cre infection, luciferase reporter, 44 h; note: potency is the fitted concentration of half-maximal effect; % is set by controls: 0 for no effect and ±100 for the full control effect
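Infectious HCV cell culture screen: compound-treated cells (1,000/well, pre-plated 4 h) are infected with HCVcc-Cre at roughly 0.5 moi and grown 44 h. Infection is quantified by luciferase signal after 15 min substrate incubation at room temperature.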
Pf growth 96h: P. falciparum growth inhibition at 96 hour, primary screen for plastid delayed-death inhibitors. P. falciparum luciferase reporter growth, 96 h. 6.9% of 320,000 active. Potency, µM (top dose mostly 28.7 µM), for the others: at the highest dose activity change, negative = inhibition, actives largely listed as inhibitors; note: potency is the fitted concentration of half-maximal effect; % is set by controls: 0 for no effect and ±100 for the full control effect
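Infected RBCs, 2% Hct / 0.05% parasitemia final; luciferase-reporter P. falciparum; cpd 96 h, 37 C, 5% CO2; luciferase detection reagent; luminescence.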
SARS PLpro yeast: inhibitors of SARS-CoV papain-like protease in yeast; S. cerevisiae expressing SARS-CoV PLpro, growth rescue; Potency, µM (series often up to 32.9 µM), inactives show at the top dose activity, positive = growth rescue, most hits filed as activators; 0.19% of 330,000 active; AID 485353; calls by dose curve; note: potency is the fitted concentration of half-maximal effect; 0% is about no effect; nearly all actives have a fitted effect of over 55% in size
AMA1 RON2 block: disrupts binding of P. falciparum AMA1 to RON2; 0.2% of 360,000 active; AlphaScreen AMA1-biotinylated RON2 peptide binding; Potency, µM (titrated, usually from 58.2 µM), without a hit: at the highest dose activity change, negative = inhibition, most hits filed as inhibitors;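 note: potency is the fitted concentration of half-maximal effect; 0% = vehicle wells and -100% = peptide control; nearly all actives have a fitted effect of over 45% in size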
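AMA1 (3D7) with his tag at 25 nM final met compounds first, then biotinylated RON2 peptide at 25 nM; detection used donor plus acceptor beads, 10 µg/mL apiece, read by AlphaScreen after 30 min at room temperature.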
Pf growth 48h: P. falciparum growth inhibition at 48 hours (one generation) | 5.9% of 310,000 active | Potency, µM (series often up to 28.7 µM), without a hit: at the highest dose activity change, negative = inhibition, hits mostly inhibitors | AID 504832 | P. falciparum luciferase growth in erythrocytes, 48 h; note: potency is the fitted concentration of half-maximal effect; % is set by controls: 0 for no effect and ±100 for the full control effect
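Luminescence readout; reporter = integrated firefly luciferase in P. falciparum. RBC culture at 2% hematocrit, 0.1% parasitemia final, 37 C/5% CO2; decreased signal taken as growth inhibition.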
NS1 inh valid: influenza NS1 function inhibition validation; shares compounds with NS1 inh; influenza NS1 function cell assay, 15-point titration; activity change, negative = inhibition, % at 32.9 µM; 1,400 tested, under 10 active; AID 492980; calls by dose curve; note: 0% is about no effect
Flu PR8 replic: influenza NS1 inhibitors: inhibition of influenza A/PR/8/34 replication; AID 504647; 30% of 95 active; MDCK infected influenza A/PR/8/34, virus titer TCID50; stronger effect = lower value; virus titer (log TCID50), log10 TCID50 at 5 µM; shares compounds with NS1 inh; call rule not given here
* = called active by the depositor; ? = inconclusive; nt = no result shown; [ ] = another dose, or the depositor's remark. This is a sample that favours compounds with a hit; in the whole collection about 12% have one here. Unless noted, calls come from the whole dose curve; as a rule, active = well fitted curve in the direction sought with a large enough effect; inconclusive = small, poorly fitted or top-dose-only effect, or another doubt; inactive = no such curve, though single readings can be large; an effect the other way counts as inactive or inconclusive.

SMILES	NS1 inh	HCV inh	Pf growth 96h	SARS PLpro yeast	AMA1 RON2 block	Pf growth 48h	NS1 inh valid	others
Cc1ccc(-c2csc(N)n2)s1	?	0%	174%	-21%	4%	90%	-33
CCOc1ccccc1/C=C(\C#N)C1=CCCC1	11%	15%	10%	0%	4%	7%	nt
O=C1CCC(C(=O)N2CCCCCC2)CN1CCc1ccc(Cl)cc1 (stereo unspecified)	2µM*	6%	-16%	6%	-13%	8%	-14
COc1ccc(CCNC(=O)c2ccccc2NS(=O)(=O)c2cc(C(=O)O)ccc2OC)cc1	?	-7%	-3%	1%	-2%	-19%	2
Cc1ccccc1S(=O)(=O)Cc1ccc(C(=O)NC2CCC(C)CC2)o1 (stereo unspecified)	1%	-29%	-23%	-7%	-7%	?	nt
O=C(Nc1cccc(Br)c1)c1cccc(OC(=S)N2CCOCC2)c1	-5%	?	27%	-3%	7%	?	nt
COc1ccc(-c2nnc(SC(C(=O)c3c[nH]c4ccccc34)c3ccccc3)n2N)cc1OC (stereo unspecified)	20µM*	?	?	11%	-15%	8.3µM*	?
Cc1[nH]n(-c2cccc3ccccc23)c(=O)c1/C=N/c1sc2c(c1C#N)CCC2	2.2µM*	-12%	?	7%	-2%	?	-9	Flu PR8 replic=8.5
CCCCc1ncc(CN2CCC(n3nccc3NC(=O)c3ccccc3OC)CC2)[nH]1	-7%	-4%	?	1%	12%	?	nt
O=C(COc1coc(CN2CCc3ccccc3C2)cc1=O)Nc1ccc(F)cc1F	nt	?	?	4%	-2%	-12%	nt
CNC(=O)c1cc2cc(OC)ccc2n1CCN(C)C	3.5µM*	4%	18%	3%	4%	34%	1
CCOc1ccc(NC(=S)NC(=O)/C=C/c2ccc(OC)c(OC)c2)c([N+](=O)[O-])c1	4µM*	-26%	59%	-1%	-5%	?	-23
CCC(CC)NCc1ccc(OC)cc1OC	?	-3%	0%	3%	-6%	14%	-13
CCOc1ccc(S(=O)(=O)Nc2ccccn2)c2ccccc12	1.1µM*	20%	?	-2%	0%	-1%	-12
CCCCOc1ccc(C(=O)N2CCN(c3ccc(N4CCOCC4)nn3)CC2)cc1	nt	?	?	-1%	-7%	?	nt
CC(C)c1onc(C(=O)NC2CCCCC2)c1[N+](=O)[O-]	nt	8%	-27%	4%	?	14%	nt
COc1ccc(NC(=O)N[C@H]2C=C[C@@H](CC(=O)NC3CCC3)O[C@@H]2CO)cc1	nt	nt	nt	nt	-8%	nt	nt
COc1ccccc1NC(=O)Nc1nc(CC(=O)NCc2c(F)cccc2F)cs1	nt	?	-19%	-1%	12%	?	nt
CC(C)(C)NC(=O)CN(C(=O)c1snc(C(=O)NC2CCCCC2)c1N)c1ccccc1F	3.2µM*	?	6%	-4%	7%	12µM*	-24
CN1CC(c2ccccn2)C2(SC(=S)N(Cc3ccccc3)C2=O)C12C(=O)Nc1ccccc12 (stereo unspecified)	?	nt	?	-14%	?	?	nt
c1ccc(-c2ccccc2-c2nc(-c3ccncc3)no2)cc1	-132%	?	14%	-11%	3%	?	nt
NC(=O)c1ccccc1NC(=O)Nc1ccc(F)c(Cl)c1	-1%	-17%	?	-1%	-1%	25%	nt
Cc1ccc(CCC(=O)NCc2ccccc2)o1	5µM*	4%	?	-3%	15%	0%	1
CN(C)C(=O)Nc1ccccc1	5%	17%	-26%	0%	-3%	20%	nt
COc1ccccc1N1CCN(C2CCCN(C(=O)c3cscn3)C2)CC1 (stereo unspecified)	?	8%	?	-1%	-1%	19%	-13
SMILES	NS1 inh	HCV inh	Pf growth 96h	SARS PLpro yeast	AMA1 RON2 block	Pf growth 48h	NS1 inh valid	others
Cc1c(Nc2nc3ccccc3nc2NS(=O)(=O)c2cccc(Cl)c2)c(=O)n(-c2ccccc2)n1C	8.9µM*	10%	4%	18%	44%	15%	13
O=C(Nc1ccc(F)c(Cl)c1)c1cncs1	1%	7%	14%	-4%	12%	-12%	nt
CCOc1ccc(-c2cn(-c3ccccc3OC)c(=S)[nH]2)cc1	?	?	21%	1%	39%	?	-34
CC(=O)Nc1ccc(-c2nnc(SCC(=O)c3ccc4c(c3)Cc3ccccc3-4)n2C)cc1	-25%	-10%	?	-11%	7%	?	nt
CCc1nnc(N/N=C/c2ccccc2Cl)n1N	-73%	1%	?	-14%	14%	36%	nt
Cc1ccc(Sc2ncccc2C(=O)O)cc1C	?	21%	59%	-3%	17%	-2%	0
Cc1ccc2[nH]c(=O)c(C(c3nnnn3CC3CCCO3)N3CCc4ccccc4C3)cc2c1 (stereo unspecified)	3%	6%	14%	1%	4%	-13%	nt
N#CCSCC(=O)Nc1ccc(F)cc1	14µM*	-5%	31%[5.75 µM]	-6%	1%	-6%	-2
COc1cccc(NC(=S)Nc2cccnc2)c1	15%	23%	-10%	8%	0%	37%	nt
COc1cc(C2C(C#N)=C(N)Oc3c2ccc2ccccc32)ccc1OCC(=O)Nc1cccc(C)c1 (stereo unspecified)	11µM*	?	20%	12%	3%	12µM*	5	Flu PR8 replic=8.3
COC(=O)c1ccccc1NC(=O)CSc1nncn1-c1cccnc1	14%	4%	?	-1%	3%	20%	nt
COc1ccc(CCNC(=O)c2ccc3c(c2)N(Cc2ccc(C)cc2)CCS3)cc1OC	7.9µM*	8.9µM*	-21%	-4%	-9%	10µM*	0
O=C(Cc1ccsc1-c1ccccc1)NO	?	10µM*	15%	2%	-2%	13µM*	8
COc1cc(/C=C/C(=O)Nc2nnc(CC(C)C)s2)cc(OC)c1OC	?	-8%	?	7%	-5%	-3%	-4
C=CCC[C@@H](CCCCC)OC(=O)/C=C/[C@@H](O)[C@H](O)C[C@@H](O)CC=C	nt	nt	nt	nt	-12%	nt	nt
